Experimental findings from PubChem BioAssay (NCATS) are described below.

“And” between values parts separate entries of the source, which are not always exact repeats. Equal entries are not always repeated. Inconclusive results are not listed. Unmarked numbers belong to inactive results. The source made the active and inactive calls. Calls come from the whole dose curve; as a rule, active = well fitted inhibition curve with a large enough effect; inconclusive = small, poorly fitted or top-dose-only effect; inactive = flat fitted curve, though single readings scatter.

One assay deals with CRL-7250. In words: Cytotoxic Profiling of Annotated Libraries Using Quantitative High-Throughput Screening (AID 1296008). For max response: % is set by controls: 0 for no effect and ±100 for the full control effect. Particulars: Five cell lines viability, CellTiter-Glo ATP luminescence, 48-72 h; max response: hits give low values. A digest of the protocol: (§1)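 Cytotoxicity was measured as CellTiter-Glo ATP luminescence, read after 10 min at room temperature. Compound treatment of the cells lasted 48 or 72 hr at 37 degrees Celsius in a qHTS format.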
A general note: ATP-based viability assays read luminescence as a measure of living cells.

A further assay has as its system HEK293. The assay is described as above. The settings on record: Five cell lines viability, CellTiter-Glo ATP luminescence, 48-72 h; max response: hits give low values. A digest of the protocol:
as §1

For another assay, the system named is KB-3-1. Described as above. The settings on record: Five cell lines viability, CellTiter-Glo ATP luminescence, 48-72 h; max response: hits give low values. A digest of the protocol: as §1
The test system of the next assay is NIH3T3. Described as above. The settings on record: Five cell lines viability, CellTiter-Glo ATP luminescence, 48-72 h; max response: hits give low values. A digest of the protocol: as §1
Assay [1] deals with HACAT. In words: qHTS assay to identify novel small-molecules to repurpose for Merkel cell carcinoma treatment (AID 1296009). Particulars: MCC and control cell lines, CellTiter-Glo viability, 72 h; at 44.8 µM (top of the series) unless noted. A digest of the protocol: (§2)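 After compound transfer in DMSO, plates were kept 72 hr at 37 degree celsius. Luminescent ATP signal from CellTiter-Glo served as viability measure, normalized against DMSO and no-cell controls.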

The test system of the next assay is HEK293T. The assay is described as above. Particulars: MCC and control cell lines, CellTiter-Glo viability, 72 h; at 44.8 µM (top of the series). The procedure, abridged:
as §2

Another assay concerns MCC-13. The assay is described as above. The settings on record: MCC and control cell lines, CellTiter-Glo viability, 72 h; series mostly up to 46 µM. A digest of the protocol: as §2
In assay [2] the test system is HaCat. In words: Cytotoxic Profiling of Annotated Libraries Using Quantitative High-Throughput Screening (AID 1296008). For max response: % is set by controls: 0 for no effect and ±100 for the full control effect. Particulars: Five cell lines viability, CellTiter-Glo ATP luminescence, 48-72 h; max response: hits give low values. A digest of the protocol:
as §1

The next assay has as its system TAB165. Briefly: qHTS profiling for inhibitors of Plasmodium falciparum proliferation (AID 504749). The settings on record: P. falciparum in erythrocytes, SYBR Green DNA, 72 h; series mostly up to 28.7 µM. A digest of the protocol: (§3)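 Three-day growth assay of blood-stage parasites in erythrocytes (0.3% parasitemia, 2.5% hematocrit) at 37 C, 5% CO2, quantified by SYBR Green DNA staining after overnight detergent lysis.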
On the technique in general: qHTS replaces the single test concentration by a dilution series.

The next assay relates to W2. The description is as above. The settings on record: P. falciparum in erythrocytes, SYBR Green DNA, 72 h; series mostly up to 28.7 µM. A digest of the protocol: as §3
Note: nearly all actives have a fitted effect of over 60% in size.
Potency is the fitted concentration of half-maximal effect.

With `COc1ccc(-c2oc3cc(OC)ccc3c2C(=O)c2ccc(C#N)cc2)cc1`, the call with CRL-7250, in the assay on HEK293, with KB-3-1, in the assay on NIH3T3, in the assay on HACAT [1] and with HEK293T was inactive. Further, the Potency entry in the assay with MCC-13 was “inactive”.

As for `O=C(O)[C@@H](c1ccc(OCc2ccc3ccccc3n2)cc1)C1CCCC1`, the max response in the assay on CRL-7250 was -8.88%; with HEK293, -13%; in the assay on HaCat [2], -16.3%; with KB-3-1 it was -4.52%; in the assay with NIH3T3, -0.267%. Further, in the assay with MCC-13, the Potency result is “inactive”.

Consider `Nc1nc2[nH]cc(CCc3ccc(C(=O)N[C@@H](CCC(=O)O)C(=O)O)cc3)c2c(=O)[nH]1`, for which the max response is -1.95% with CRL-7250; -20.9% and 0.617% in the assay with KB-3-1. Moreover, the Potency in the assay on HEK293 is 1480 nM (active); with NIH3T3, 1.18 µM (active). Further, the Potency result in the assay with MCC-13 was “inactive”.

On to `COc1ccc(-c2ccc3c(N4CCOCC4)nc(N4C[C@@H](C)O[C@@H](C)C4)nc3n2)cc1CO`, for which the Potency was 296 nM (active) in the assay with CRL-7250, 662 nM (active) in the assay on HEK293, 1660 nM (active) with KB-3-1 and 3.72 µM (active) in the assay on NIH3T3.

`Cc1csc(NC(=O)c2sc3nc4c(c(C(F)(F)F)c3c2N)CCC4)n1`: the max response in the assay on CRL-7250 is -0.546% and -0.36%; with HEK293, -22.1%; with KB-3-1, 1.14% and -9.3%; in the assay with NIH3T3 it was -3.35% and -3.51%. Further, the call in the assay on HACAT [1] was inactive. Further, in the assay on MCC-13, the Potency result was “inactive”.

For `CC[C@H](Nc1ncnc2nc[nH]c12)c1nc2cccc(F)c2c(=O)n1-c1ccccc1`, the max response with CRL-7250 is -4.35%; in the assay with NIH3T3 it was -27.5%. Further, the Potency with HEK293 is 23500 nM (active); in the assay with HaCat [2] it was 13.2 µM (active). In addition, the molecule was classed as inactive with KB-3-1. In the assay with MCC-13, the Potency entry is “inactive”.

For `Cn1cnc([N+](=O)[O-])c1Sc1ncnc2nc[nH]c12`, the Potency with TAB165 was 11200 nM (active); in the assay with CRL-7250, 3.4 µM (active) and 10.6 µM (active); in the assay on HEK293, 10500 nM (active); in the assay with HaCat [2] it was 2.7 µM (active) and 15 µM (active) and 11.8 µM (active); in the assay on KB-3-1, 2960 nM (active); in the assay on NIH3T3 it was 3.82 µM (active) and 7.5 µM (active) and 5.9 µM (active). Moreover, the Potency in the assay on MCC-13 was 4.28 µM (active) and 6.68 µM (active).

With `COc1ccc(CC2=NN3C([C@@H](CCc4ccccc4)[C@@H](C)O)=NC(C)C3C(=O)N2)cc1OC` (some centres undefined), the max response in the assay on CRL-7250 is -0.833%; in the assay with HEK293, -3.77%; with HaCat [2], -7.5%; in the assay with KB-3-1, 9.1%; in the assay on NIH3T3, 0.654%. Besides, the Potency entry with MCC-13 is “inactive”.

Turning to `COc1ccc(-c2ccc3c(N4CCOC[C@H]4C)nc(N4CCOC[C@H]4C)nc3n2)cc1CO`, the Potency in the assay on CRL-7250 is 9.3 nM (active); with HEK293 it was 16.6 nM (active); in the assay on KB-3-1, 11.8 nM (active); in the assay on NIH3T3, 0.0662 µM (active).

Take `CCN(CC)CCCC(C)Nc1nc(C)cc(Nc2ccc3nc(C)cc(N)c3c2)n1` (centres undefined): the max response in the assay with CRL-7250 was -4.56%; with HEK293, -11.7%. The outcome in the assay on KB-3-1, in the assay on NIH3T3 and in the assay with HACAT [1] was inactive. The Potency result with MCC-13 was “inactive”.

Turning to `OC(CN1CCC(Cc2ccc(F)cc2)CC1)c1ccc(Cl)cc1` (centres undefined), the Potency in the assay with TAB165 was 1260 nM (active); in the assay with W2, 379 nM (active). The max response with CRL-7250 is 0.243% and -6.71%; in the assay with HEK293 it was -10.6% and 0.0097%; with KB-3-1, -3.87% and 8.37%; in the assay with NIH3T3, 0.966% and 1.02%. In addition, the molecule was classed as inactive with HACAT [1]. For the same molecule, in the assay with MCC-13, the Potency result was “inactive”.

Regarding `O=C1[C@H](Cc2ccc(O)cc2)N2C(=O)CCN(C(=O)NCc3ccccc3)[C@H]2CN1Cc1cccc2ccccc12`, the max response in the assay on CRL-7250 is -59.7%. Further, the Potency with HEK293 is 2090 nM (active); in the assay with KB-3-1, 16600 nM (active).

Regarding `COc1ccc(COc2cc3oc(=O)c4cc(C(C)O)ccc4c3cc2OC)cc1` (centres undefined), the Potency in the assay with CRL-7250 is 10500 nM (active); in the assay with HEK293 it was 14800 nM (active). Besides, the outcome with HaCat [2] and in the assay with HACAT [1] was inactive. The Potency result in the assay with MCC-13 is “inactive”.

As for `CC(C)(N)C(=O)N[C@H](COCc1ccccc1)C(=O)N1CCC2(CC1)CN(S(C)(=O)=O)c1ccccc12`, the max response is -61% with CRL-7250; -12.2% and 3.47% with HaCat [2]; -17.9% and 1.97% in the assay on KB-3-1; -13.8% in the assay on NIH3T3. In addition, in the assay with HEK293, the Potency was 23500 nM (active). For the same molecule, the Potency result with MCC-13 was “inactive”.
